Sampled rows, rich in hits. Any-hit rate of the full collection: about 4.2%.
Wnt act – activators of Wnt/beta-catenin signaling; activation, % at 9.35 µM; 300,000 compounds, 1.2% hits; Wnt/beta-catenin reporter cell assay, activator, plate reader; in the data active = activation above about 30%, passing the limit was not always enough; inconclusive = no clear call, values can overlap the other calls;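 note: 0% = neutral control wells and 100% = positive control wells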
MITF TRPM1 HTS – activators of MITF-driven TRPM1 promoter activity in SK-MEL-5 cells | activation, % at 12.5 µM | 300,000 compounds, 0.75% hits | AID 588334 | SK-MEL-5 TRPM1-promoter luciferase, 24 h; % of positive control, neutral wells = 0;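 active = mean activation of at least 80% with every replicate also reaching 80%; inconclusive = mean reaches 80% but some replicate falls short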;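 note: 0% = neutral control wells and 100% = parthenolide positive control wells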
esBAF inh – SWI/SNF esBAF complex inhibition; mouse ES cells, Bmi1-luciferase knock-in reporter, 24 h; 100% = twice the neutral-well signal; reporter increase, % at 12.5 µM; 350,000 compounds, 2% hits; in the data active = activation above about 40%; inconclusive = no clear call, values can overlap the other calls;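 note: 0% = median of the plate's neutral control wells and 100% = double that signal; a rise in the Bmi1 reporter signal indicates esBAF inhibition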
FXN GAA850 act – frataxin GAA850 promoter activation; AID 540364; HEK293 lucGAA850 FXN promoter luciferase reporter, 24 h; percent of 10 µM SAHA response; activation, % at 6 µM; 360,000 compounds, 0.56% hits;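 active = activation above the average of all compounds screened plus 3 SD, cutoff fixed separately per campaign, cut at about 7.5% in these data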;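 note: 0% = DMSO wells and 100% = 10 µM SAHA wells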
AHR activator – human AHR activation. P35869. AHR-responsive luciferase reporter cells, luminescence. activation, % at 5 µM. 320,000 compounds, 2.5% hits. AID 2796; in the data active = activation above about 47%;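 note: 0% = vehicle wells and 100% = reference agonist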
Target sequence (P35869 whole entry, looked up): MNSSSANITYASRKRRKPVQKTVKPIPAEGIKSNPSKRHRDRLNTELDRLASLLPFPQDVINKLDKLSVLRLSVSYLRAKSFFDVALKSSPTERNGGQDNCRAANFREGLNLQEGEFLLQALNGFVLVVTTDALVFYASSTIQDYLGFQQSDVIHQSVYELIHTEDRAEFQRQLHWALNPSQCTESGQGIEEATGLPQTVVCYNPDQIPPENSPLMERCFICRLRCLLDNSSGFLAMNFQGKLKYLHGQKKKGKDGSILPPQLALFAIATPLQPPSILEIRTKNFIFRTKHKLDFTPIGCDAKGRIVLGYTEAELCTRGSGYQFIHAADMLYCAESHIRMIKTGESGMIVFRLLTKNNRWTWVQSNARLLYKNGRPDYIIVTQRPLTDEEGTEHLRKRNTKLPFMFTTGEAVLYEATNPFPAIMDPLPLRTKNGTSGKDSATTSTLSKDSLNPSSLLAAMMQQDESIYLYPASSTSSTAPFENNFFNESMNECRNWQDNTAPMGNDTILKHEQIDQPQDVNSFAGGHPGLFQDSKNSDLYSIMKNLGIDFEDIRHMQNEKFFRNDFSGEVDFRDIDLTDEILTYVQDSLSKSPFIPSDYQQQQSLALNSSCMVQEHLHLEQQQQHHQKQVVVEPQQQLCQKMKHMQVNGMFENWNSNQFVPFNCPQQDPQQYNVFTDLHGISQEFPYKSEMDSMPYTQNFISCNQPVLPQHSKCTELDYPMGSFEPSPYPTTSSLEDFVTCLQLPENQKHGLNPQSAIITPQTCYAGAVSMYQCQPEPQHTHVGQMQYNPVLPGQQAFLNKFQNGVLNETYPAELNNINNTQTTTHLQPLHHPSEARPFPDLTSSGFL
* marks the source's active call; other numbers are inactive results; ? = inconclusive; / = not tested or not shown.

SMILES | Wnt act | MITF TRPM1 HTS | esBAF inh | FXN GAA850 act | AHR activator
Cc1nn(-c2ccc(Cl)cc2)c(=O)c2c(C)noc12 | -1 | -12 | -1 | 1 | 78*
Cc1ccc(C(C)(C)NC(=O)C2CCC(=O)N(CCCN3CCOCC3)C2)cc1 (stereo not given) | 1 | -6 | 1 | -1 | 0
C[C@H]1CN([C@@H](C)CO)C(=O)c2cc(/C=C/c3ccccc3)cnc2O[C@@H]1CN(C)Cc1cncnc1 | / | / | -1 | / | /
O=[N+]([O-])c1ccc2[nH]nc(-c3ccccc3)c2c1 | / | 7 | / | 2 | -1
CN1C(=O)CSc2ccc(NC(=O)N3CCc4ccccc43)cc21 | 29 | 70 | 94* | -1 | -2
Cc1ccc(-c2csc(C(O)c3ccccc3)n2)cc1C (stereo not given) | 2 | / | 53* | -1 | /
O=C(Nc1ccccn1)C1COc2ccccc2O1 (stereo not given) | / | 39 | 15 | 5 | 0
CCCCCC(=O)Nc1nc(C)c(-c2csc(Nc3ccc(Cl)cc3)n2)s1 | -6 | -18 | -8 | -1 | 65*
C[C@H](CO)N1C[C@H](C)[C@H](CN(C)C(=O)c2cc(-c3ccccc3)on2)OCc2cn(nn2)CCCC1=O | / | / | -1 | / | /
S=C(NCc1ccc2c(c1)OCO2)Nc1ccc2nsnc2c1 | -4 | 32 | 56* | 5 | 5
Cc1ccc2nc(NC(=O)CS(=O)(=O)Cc3ccccc3)sc2c1 | 40* | 16 | 6 | 2 | 10
CO[C@@H]1CN(C)C(=O)c2cc(NC(=O)c3cnccn3)ccc2OC[C@@H](C)NC[C@@H]1C | / | / | -1 | / | /
O=C(N/N=C/c1c(O)ccc2ccccc12)c1cccnc1 | -4 | -39 | -38 | -6 | 73*
COc1ccc(OC)c2c1sc(=NC(=O)C1CC1)n2C | 7 | -20 | -2 | 5 | 24
COc1ccc(C(=O)NCC(=O)OCC(=O)c2c[nH]c3ccccc23)cc1 | 1 | / | 1 | 0 | /
O=C(NCCc1ccc(F)cc1)NC12CC3CC(CC(C3)C1)C2 | 52* | 58 | 72* | 7 | 15
COc1ccc(/C=C/c2nc(N)nc(-c3ccccc3O)n2)cc1 | 17 | 12 | 17 | 4 | 59*
O=C(N/N=C/c1cccnc1)c1cc(-c2cccs2)nc2ccccc12 | -5 | 9 | 4 | -3 | 76*
COc1ccc(C(=O)Nc2cccc3c2CCCC3)c(OC)c1 | 36* | / | / | 0 | -6
COc1ccc2c(c1)C(=NNC(=O)c1ccccn1)c1cc(OC)ccc1-2 | -4 | 1 | / | 1 | 52*
COc1ccc2c(c1)C1=NN(/C(C)=C/C(C)=O)C(c3ccc(F)cc3)C1CC2 (stereo not given) | / | 9 | / | 4 | 69*
CCC(CC)C(=O)Nc1cccc(C(=O)Nc2ccc3c(c2)OCO3)c1 | 16 | 74 | 47* | 3 | 20
C=CCSc1nnc2c(n1)OC(c1cccnc1)Nc1ccccc1-2 (stereo not given) | 54* | 13 | / | 2 | 1
COc1ccc(CCNC(=O)c2cc(C(C)C)on2)cc1OC | 1 | / | 1 | 1 | 4
CCn1nc(NS(=O)(=O)c2ccccc2)c2cc3ccccc3nc21 | 0 | -12 | -1 | 1 | 7
SMILES | Wnt act | MITF TRPM1 HTS | esBAF inh | FXN GAA850 act | AHR activator
Cc1noc(C)c1S(=O)(=O)Nc1ccc2c(c1)CC(=O)N([C@H](C)CO)C[C@@H](C)[C@@H](CN(C)C(=O)Nc1ccc3c(c1)OCO3)O2 | / | / | 0 | / | /
Cc1ccccc1NCC(=O)N/N=C/c1c[nH]c2ccccc12 | -2 | -4 | / | 1 | 62*
N#C/C(=C/c1ccc(N2CCCCC2)o1)C(=O)Nc1ccc(Cl)cc1 | / | 78 | 60* | 5 | 8
COc1ccc(CCNC(=O)NC23CC4CC(CC(C4)C2)C3)cc1 | 8 | 34 | 31 | 2 | 2
C[C@H]1CN([C@@H](C)CO)C(=O)c2cc(NS(=O)(=O)c3ccc(F)cc3)ccc2O[C@H]1CN(C)C | / | / | -1 | / | /
COc1ccc(CN(C)C[C@@H]2Oc3ccc(NS(=O)(=O)c4ccc(C)cc4)cc3C(=O)N([C@@H](C)CO)C[C@@H]2C)cc1 | / | / | 2 | / | /
Cc1cc(C)c(OCC(=O)Nc2cccc(O)c2)cc1C | / | ? | 55* | -1 | 2
Cc1oc2c(c1C(=O)O)C(=O)c1ccccc1C2=O | 2 | -51 | -15 | 0 | 11
O=C(Nc1ccccc1F)N1C[C@@H]2[C@H](c3ccccc31)[C@H](CO)N2C(=O)Cc1ccccc1 | / | / | 11 | / | /
COc1cccc(/C=N/n2nnnc2N)c1OCc1ccccc1Cl | / | / | -17 | -1 | 4
CC(C)c1ccc(/C=C2\SC(N3CCCC3)=NC2=O)cc1 | 41* | 26 | / | 1 | -1
C[C@@H]1CN([C@@H](C)CO)C(=O)c2cc(NC(=O)CCN3CCOCC3)ccc2O[C@H]1CN(C)Cc1ccc(-c2ccccc2)cc1 | / | / | 0 | / | /
Cc1ccc(-c2nnc(SCc3ccccc3F)o2)cc1 | 29 | 99* | / | 3 | -8
CCCn1c(NC(=O)c2ccccc2)nc2ccccc21 | / | -6 | 4 | -1 | 46
COc1cc2c(cc1OC)CN(CC(=O)Nc1ccccc1C#N)CC2 | -2 | -26 | 8 | 1 | 50*
Oc1ccc(Br)cc1-c1cc(-c2ccccc2)n[nH]1 | / | -1 | / | 3 | 61*
COc1ccc(NC(=O)Nc2ccc(N(C)C)cc2)cc1 | 65* | 67 | 19 | 5 | 6
C[C@H](CO)N1C[C@H](C)[C@@H](CN(C)Cc2ccc3c(c2)OCCO3)OCc2cn(nn2)CCCC1=O | / | / | 1 | / | /
C[C@@H]1CN([C@H](C)CO)C(=O)Cc2cc(NC(=O)C3CCCCC3)ccc2O[C@@H]1CN(C)Cc1ccc(Oc2ccccc2)cc1 | / | / | 0 | / | /
COC(=O)CSc1nc(C)cc(C)c1C#N | -7 | 6 | / | 0 | 2
Cc1noc(C)c1S(=O)(=O)Nc1ccc2c(c1)C(=O)N([C@H](C)CO)C[C@H](C)[C@@H](CN(C)Cc1ccncc1)O2 | / | / | 1 | / | /
COc1ccc(-c2csc(/C=C/c3ccc4c(c3)OCO4)n2)cc1OC | / | 11 | / | 5 | 54*
C[C@@H]1CN([C@H](C)CO)C(=O)c2cc(NC(=O)C3CC3)ccc2O[C@H]1CN(C)C(=O)Nc1cccc2ccccc12 | / | / | 0 | / | /
Nc1nc2ccccc2n1C(=O)c1cccs1 | 0 | 70 | 38 | 0 | 52*
Cc1cc(=O)oc2cc(NC(=O)c3cc4ccccc4o3)ccc12 | / | / | / | / | 25
SMILES | Wnt act | MITF TRPM1 HTS | esBAF inh | FXN GAA850 act | AHR activator
COc1ccccc1Nc1nc(Cl)nc(NC(C)(C)C)n1 | 0 | -6 | / | 2 | 10
COc1cc(NC(=O)Cc2ccccc2)nc(OC)n1 | / | -7 | 13 | 2 | 0
CCc1cccc(NC(=O)Nc2ccc3c(c2)OCO3)c1 | 10 | 37 | 25 | 3 | 44
Cc1cccc(NC(=S)/N=C(\N)Nc2nc(C)c3ccccc3n2)c1 | 5 | 1 | 10 | -1 | 69*
Fc1ccc(-c2nnn3c2nc(NCc2ccccc2)c2ccccc23)cc1 | -1 | -13 | -1 | 3 | 22
COc1ccccc1Nc1nc(NCCCN(C)C)nc(N)c1[N+](=O)[O-] | 0 | 16 | 5 | 0 | 62*
Nn1cc(-c2ccccc2)nc1SCC(=O)Nc1ccc2c(c1)OCO2 | -2 | 2 | / | 2 | 69*
C[C@@H]1CCCCO[C@H](CN(C)C(=O)NC2CCCCC2)[C@H](C)CN([C@@H](C)CO)C(=O)c2cc(NS(=O)(=O)c3ccc(Cl)cc3)ccc2O1 | / | / | 1 | / | /
C=CCOc1ccc(/C=C/C(C)=N\O)cc1 | 38* | / | 34 | 6 | 9
CCN(CC)c1ccc(NC(=O)/C=C\c2ccccc2Cl)cc1 | / | 96* | 37 | 1 | -4

Screening data: PubChem, several laboratories
